Results: PubChem BioAssay (NCI)
About 83,000 compounds went through this panel and 20% of them were active in at least one assay; those are over-represented in the sample as a whole.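 The endpoint reported here, percent growth, reads 100 for growth as untreated, 0 for no net growth and -100 for all cells dead.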 Calls of active or inactive are those of the source. The calls were made as follows: active = growth percent below 10; inactive = the rest.

Experiments:
Assay in all cases: NCI-60 one-dose screen, 48 h (100 = growth as untreated, 0 = no growth, -100 = all killed)
Settings in all cases: 10 µM unless noted
RPMI-8226 leukemia = test system: RPMI-8226 leukemia
OVCAR-8 ovarian = test system: OVCAR-8 ovarian
OVCAR-5 ovarian = test system: OVCAR-5 ovarian
OVCAR-4 ovarian = test system: OVCAR-4 ovarian
SK-OV-3 ovarian = test system: SK-OV-3 ovarian
IGROV1 ovarian = test system: IGROV1 ovarian
HS 578T breast = test system: HS 578T breast
NCI/ADR-RES ovarian = test system: NCI/ADR-RES ovarian
T-47D breast = test system: T-47D breast
BT-549 breast = test system: BT-549 breast
MDA-MB-435 melanoma = test system: MDA-MB-435 melanoma
MCF7 breast = test system: MCF7 breast
HCT-116 colon = test system: HCT-116 colon
HCC-2998 colon = test system: HCC-2998 colon
KM12 colon = test system: KM12 colon
OVCAR-3 ovarian = test system: OVCAR-3 ovarian
SW-620 colon = test system: SW-620 colon

Measured: growth

COC(=O)CCCCCCN=Cc1c(O)c(O)c(C(C)C)c2cc(C)c(-c3c(C)cc4c(C(C)C)c(O)c(O)c(C=NCCCCCCC(=O)OC)c4c3O)c(O)c12
inactive: RPMI-8226 leukemia 13.2% | OVCAR-8 ovarian 18.6% | OVCAR-5 ovarian 21.7% | OVCAR-4 ovarian 27.7% | SK-OV-3 ovarian 64.8% | IGROV1 ovarian 29.3% | HS 578T breast 20.2% | NCI/ADR-RES ovarian 69.1% | T-47D breast 20.6% | BT-549 breast 38.6% | MDA-MB-435 melanoma 17.2% | HCC-2998 colon 32.6% | KM12 colon 18.2%
active: MCF7 breast 7.98% | HCT-116 colon 8.17%

Cc1ccc(Cn2c(-c3cccs3)nc3ccccc32)cc1
inactive: RPMI-8226 leukemia 77.8% | OVCAR-8 ovarian 82.3% | OVCAR-5 ovarian 98.8% | OVCAR-4 ovarian 76.6% | SK-OV-3 ovarian 100% | IGROV1 ovarian 81.8% | OVCAR-3 ovarian 93.9% | HS 578T breast 89.2% | NCI/ADR-RES ovarian 85.6% | BT-549 breast 128% | MDA-MB-435 melanoma 111% | SW-620 colon 81.2% | MCF7 breast 87.7% | HCT-116 colon 76.5% | HCC-2998 colon 94.9% | KM12 colon 96%

CCC(c1cccc(Br)c1)C(C(=O)O)c1ccc(OC)cc1 (centres undefined)
inactive: RPMI-8226 leukemia 101% | OVCAR-8 ovarian 107% | OVCAR-5 ovarian 109% | OVCAR-4 ovarian 114% | SK-OV-3 ovarian 107% | IGROV1 ovarian 99.3% | OVCAR-3 ovarian 110% | NCI/ADR-RES ovarian 103% | T-47D breast 108% | BT-549 breast 113% | MDA-MB-435 melanoma 29.9% | SW-620 colon 93.2% | MCF7 breast 93% | HCT-116 colon 112% | HCC-2998 colon 93.5% | KM12 colon 83.3%

CCC(=O)Nc1ccccc1C#C/C=C\C#Cc1ccccc1SC
inactive: RPMI-8226 leukemia 20.1% | OVCAR-8 ovarian 144% | OVCAR-5 ovarian 69.1% | OVCAR-4 ovarian 74.6% | SK-OV-3 ovarian 78.1% | OVCAR-3 ovarian 65% | T-47D breast 57.2% | BT-549 breast 71.6% | SW-620 colon 35.3% | MCF7 breast 62.2% | HCT-116 colon 41.6% | KM12 colon 43.5%
active: IGROV1 ovarian -49.3% | HS 578T breast -34.3% | MDA-MB-435 melanoma -16.5%

CC(Cc1nnc(SCC(=O)Nc2ccc(I)cc2)n1N)c1ccccc1 (centres undefined)
inactive: RPMI-8226 leukemia 59.8% | OVCAR-8 ovarian 95.9% | OVCAR-5 ovarian 84.4% | OVCAR-4 ovarian 172% | SK-OV-3 ovarian 97.8% | HS 578T breast 119% | NCI/ADR-RES ovarian 96% | T-47D breast 71.2% | BT-549 breast 97.4% | MDA-MB-435 melanoma 99.9% | SW-620 colon 95.5% | MCF7 breast 93.4% | HCT-116 colon 68.6% | HCC-2998 colon 86.7% | KM12 colon 95.8%
active: IGROV1 ovarian 8.44%

COc1ccc(-c2nc(-c3ccccc3)c(-c3ccccc3)n2C2CC2)cc1OC1CCCCC1
inactive: RPMI-8226 leukemia 48.7% | OVCAR-8 ovarian 55.4% | OVCAR-5 ovarian 83% | OVCAR-4 ovarian 67.9% | SK-OV-3 ovarian 89.4% | IGROV1 ovarian 63.1% | OVCAR-3 ovarian 58.4% | HS 578T breast 73.8% | NCI/ADR-RES ovarian 55.3% | BT-549 breast 97.3% | MDA-MB-435 melanoma 72.5% | SW-620 colon 58.2% | MCF7 breast 52% | HCT-116 colon 38.8% | KM12 colon 62.2%

O=C(Cc1n[nH]c(=O)c2ccccc12)OCc1c(Cl)cccc1Cl
inactive: RPMI-8226 leukemia 63.7% | OVCAR-8 ovarian 102% | OVCAR-5 ovarian 95.7% | OVCAR-4 ovarian 105% | SK-OV-3 ovarian 113% | IGROV1 ovarian 29.4% | HS 578T breast 103% | NCI/ADR-RES ovarian 82.4% | T-47D breast 100% | BT-549 breast 138% | MDA-MB-435 melanoma 84.7% | MCF7 breast 69.9% | HCT-116 colon 49.9% | HCC-2998 colon 70.8% | KM12 colon 66.1%

Cc1cc(-c2ccccc2)c(C)n1Cc1ccc(Cl)cc1
active: MDA-MB-435 melanoma -18.4%
inactive: RPMI-8226 leukemia 44.1% | OVCAR-8 ovarian 47.2% | OVCAR-5 ovarian 64.5% | OVCAR-4 ovarian 61.6% | SK-OV-3 ovarian 62.2% | IGROV1 ovarian 50.4% | HS 578T breast 50.6% | NCI/ADR-RES ovarian 14% | T-47D breast 50.5% | BT-549 breast 37.7% | SW-620 colon 22.7% | MCF7 breast 23.5% | HCT-116 colon 15% | HCC-2998 colon 74.2% | KM12 colon 27.6%

COc1ccc(S(=O)(=O)Nc2cc(/C=C\c3cc(OC)c(OC)c(OC)c3)cc(OC)c2OC)cc1OC
active: OVCAR-3 ovarian -18.2% | HS 578T breast 8.3% | MDA-MB-435 melanoma -66.5%
inactive: RPMI-8226 leukemia 25.3% | OVCAR-8 ovarian 41% | OVCAR-5 ovarian 30.8% | OVCAR-4 ovarian 39.7% | SK-OV-3 ovarian 17.1% | IGROV1 ovarian 49.5% | T-47D breast 43.8% | BT-549 breast 47% | SW-620 colon 25.5% | MCF7 breast 18.1% | HCT-116 colon 15.6% | HCC-2998 colon 21.1% | KM12 colon 21.7%

CC(C)[C@H](CO)Nc1nc(Nc2ccc(C(=O)NCCNS(=O)(=O)c3cccc4c(N(C)C)cccc34)c(Cl)c2)c2ncn(C(C)C)c2n1
inactive: OVCAR-5 ovarian 49.4% | OVCAR-4 ovarian 41.8% | SK-OV-3 ovarian 72.8% | OVCAR-3 ovarian 20.2% | NCI/ADR-RES ovarian 94.5% | HCC-2998 colon 15.7%
active: RPMI-8226 leukemia -41.9% | OVCAR-8 ovarian 9.87% | IGROV1 ovarian -13.7% | BT-549 breast -37.9% | MDA-MB-435 melanoma 0.754% | SW-620 colon 4.97% | MCF7 breast 6.04% | HCT-116 colon 4.44% | KM12 colon -9.33%

Nc1cc2c(cc1N)-c1cc(N)c(N)cc1C2
inactive: RPMI-8226 leukemia 95.9% | OVCAR-8 ovarian 103% | OVCAR-5 ovarian 109% | OVCAR-4 ovarian 108% | SK-OV-3 ovarian 99.2% | IGROV1 ovarian 97.6% | OVCAR-3 ovarian 109% | NCI/ADR-RES ovarian 111% | T-47D breast 110% | BT-549 breast 79.7% | MDA-MB-435 melanoma 108% | SW-620 colon 102% | MCF7 breast 93.5% | HCT-116 colon 104% | HCC-2998 colon 105% | KM12 colon 101%

O=S(=O)(O)CCl
inactive: RPMI-8226 leukemia 98.7% | OVCAR-8 ovarian 100% | OVCAR-5 ovarian 98.3% | OVCAR-4 ovarian 105% | SK-OV-3 ovarian 107% | IGROV1 ovarian 106% | OVCAR-3 ovarian 106% | NCI/ADR-RES ovarian 103% | T-47D breast 97.2% | BT-549 breast 100% | MDA-MB-435 melanoma 108% | SW-620 colon 103% | MCF7 breast 103% | HCT-116 colon 103% | HCC-2998 colon 98.9% | KM12 colon 105%

COC(=O)CCCCCN=Cc1c(O)c(O)c(C(C)C)c2cc(C)c(-c3c(C)cc4c(C(C)C)c(O)c(O)c(C=NCCCCCC(=O)OC)c4c3O)c(O)c12
active: HCT-116 colon 9.82%
inactive: RPMI-8226 leukemia 16.6% | OVCAR-8 ovarian 11.4% | OVCAR-5 ovarian 11.3% | OVCAR-4 ovarian 15.5% | SK-OV-3 ovarian 24% | IGROV1 ovarian 25.6% | OVCAR-3 ovarian 15.9% | HS 578T breast 19.9% | NCI/ADR-RES ovarian 61.8% | BT-549 breast 35.1% | MDA-MB-435 melanoma 21.1% | SW-620 colon 20.2% | MCF7 breast 12.9% | HCC-2998 colon 30.2% | KM12 colon 19.7%

CC(=O)N1Cc2ccccc2C(C)Cc2cc(Cl)ccc21 (centres undefined)
inactive: RPMI-8226 leukemia 105% | OVCAR-8 ovarian 109% | OVCAR-5 ovarian 99.1% | OVCAR-4 ovarian 97.9% | SK-OV-3 ovarian 108% | IGROV1 ovarian 102% | HS 578T breast 97.7% | T-47D breast 100% | BT-549 breast 115% | MDA-MB-435 melanoma 106% | SW-620 colon 106% | MCF7 breast 102% | HCT-116 colon 105% | HCC-2998 colon 100% | KM12 colon 103%

CC(C(=O)n1cc(-c2ccccc2)c(-c2ccccc2)c1)c1ccccc1 (centres undefined)
inactive: RPMI-8226 leukemia 98.2% | OVCAR-8 ovarian 99.2% | OVCAR-5 ovarian 106% | OVCAR-4 ovarian 107% | SK-OV-3 ovarian 105% | IGROV1 ovarian 111% | OVCAR-3 ovarian 118% | NCI/ADR-RES ovarian 106% | T-47D breast 93.4% | BT-549 breast 117% | MDA-MB-435 melanoma 104% | MCF7 breast 100% | HCT-116 colon 99.8% | HCC-2998 colon 104% | KM12 colon 105%

COc1ccc(Cl)cc1NC(N)=S
inactive: RPMI-8226 leukemia 100% | OVCAR-8 ovarian 108% | OVCAR-5 ovarian 113% | OVCAR-4 ovarian 94.8% | SK-OV-3 ovarian 118% | OVCAR-3 ovarian 108% | HS 578T breast 104% | NCI/ADR-RES ovarian 105% | T-47D breast 96.3% | BT-549 breast 107% | MDA-MB-435 melanoma 104% | SW-620 colon 104% | MCF7 breast 96.2% | HCT-116 colon 102% | HCC-2998 colon 102% | KM12 colon 105%
